Screening data deposited in PubChem by National Center for Advancing Translational Sciences (NCATS).
Pol beta inh: qHTS Assay for Inhibitors of DNA Polymerase Beta | P06746 | Pol beta primer extension/strand displacement, fluorescence kinetic | Potency, µM (doses to about 114 µM), actives largely listed as inhibitors | hit rate 1.3% among 340,000
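Preincubation: enzyme (10 nM) with compound, 15 min, RT. Reaction: substrate added to 50 nM final. Reads: 0 and 10 min. Analysis: normalized, Hill fit.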
POLI inh: qHTS for Inhibitors of Polymerase Iota | Pol iota fluorescent replication assay, 10 min | DNA polymerase iota (Homo sapiens), Q9UNA4 | hit rate 1% among 390,000 | Potency, µM (doses to about 115 µM), hits mostly inhibitors
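Pol iota at 10 nM preincubated 15 min with compounds at room temperature; reaction started with fluorescent substrate, 50 nM final. Fluorescence read kinetically at 0 and 10 min; buffer-only wells as negative control.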
GCN5L2 inh: qHTS Assay for Inhibitors of GCN5L2 | GCN5L2 HAT assay, ThioGlo1 CoA-SH fluorescence | hit rate 0.21% among 390,000 | AID 504327, 2011 | Histone acetyltransferase KAT2A (Homo sapiens), Q92830 | Potency, µM (highest dose often 58.9 µM), hits mostly inhibitors
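Free CoA generated was detected with ThioGlo1 (50uM) fluorescence at Ex340nm/Em540nm, read immediately and after 20 min at room temperature. Enzyme, 20 nM in HEPES pH 7.5 buffer, saw compounds 15 min before adding 75uM H3(1-25) peptide and 70uM acetyl-CoA.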
Pol eta inh-1: qHTS for Inhibitors of Polymerase Eta | DNA polymerase eta (Homo sapiens), Q9Y253 | recombinant Pol eta, fluorescent DNA replication assay | Potency, µM (top dose mostly 114 µM), most hits filed as inhibitors | hit rate 1.2% among 390,000
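Pol eta (10 nM) was preincubated with compounds for 15 min at room temperature, after which fluorescent replication substrate (50 nM final) was added to start the reaction. Fluorescence was read kinetically at 0 and 10 min.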
GLS inh: qHTS for Inhibitors of Glutaminase (GLS); Glutaminase kidney isoform, mitochondrial (Homo sapiens), O94925; GLS enzymatic activity, qHTS titration; Potency, µM (highest dose often 45.5 µM), hits mostly inhibitors; hit rate 0.21% among 410,000; AID 624170, 2012
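Read-out is an Amplex red fluorescence increase coupled through glutamate oxidase and HRP, measured before and after 30 min room-temperature incubation. hKGA is in 45 mM KH2PO4 (pH 8.2) with 0.02% Tween-20; glutamine added as 1mM solution.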
Pol kappa inh-1: qHTS for Inhibitors of Polymerase Kappa. Potency, µM (highest dose often 107 µM), hits mostly inhibitors. purified Pol kappa, fluorescent DNA synthesis assay, 10 min. DNA polymerase kappa (Homo sapiens), Q9UBT6. AID 588579, 2011. hit rate 0.53% among 400,000
Target sequence (Q9UBT6 whole entry, looked up): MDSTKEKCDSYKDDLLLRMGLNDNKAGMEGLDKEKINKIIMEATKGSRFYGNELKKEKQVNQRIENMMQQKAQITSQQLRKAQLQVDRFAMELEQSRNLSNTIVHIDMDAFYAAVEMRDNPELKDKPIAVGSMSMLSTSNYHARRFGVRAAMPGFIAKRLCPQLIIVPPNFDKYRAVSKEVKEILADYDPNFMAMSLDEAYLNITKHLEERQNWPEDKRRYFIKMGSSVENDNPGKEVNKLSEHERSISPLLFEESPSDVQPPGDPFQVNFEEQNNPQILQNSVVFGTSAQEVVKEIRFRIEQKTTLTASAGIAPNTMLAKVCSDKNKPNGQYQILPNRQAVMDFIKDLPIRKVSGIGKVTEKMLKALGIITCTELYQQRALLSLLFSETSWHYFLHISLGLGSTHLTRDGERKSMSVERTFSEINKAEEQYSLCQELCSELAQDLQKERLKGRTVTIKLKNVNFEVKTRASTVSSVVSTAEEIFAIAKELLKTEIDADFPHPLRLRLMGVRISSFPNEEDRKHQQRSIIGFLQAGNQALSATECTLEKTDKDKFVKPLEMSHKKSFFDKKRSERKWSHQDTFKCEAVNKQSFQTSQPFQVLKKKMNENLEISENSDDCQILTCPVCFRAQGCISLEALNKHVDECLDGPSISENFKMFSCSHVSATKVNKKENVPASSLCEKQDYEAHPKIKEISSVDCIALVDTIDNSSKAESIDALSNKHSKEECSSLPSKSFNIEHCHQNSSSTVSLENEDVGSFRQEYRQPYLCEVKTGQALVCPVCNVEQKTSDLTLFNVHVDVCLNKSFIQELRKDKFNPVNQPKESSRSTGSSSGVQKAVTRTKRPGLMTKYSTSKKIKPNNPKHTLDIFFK
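First, compounds were pin-transferred onto 10 nM Pol kappa. After 15 min at room temperature, substrate was added to 50 nM final. Fluorescence was then measured kinetically at 0 and 10 min.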
GALK inh confirm: Confirmation Assay for Inhibitors of Human Galactokinase (GALK); shares compounds with Pol eta inh-1; purified GALK, Kinase-Glo ATP depletion luminescence; Potency, µM (titrated, usually from 115 µM), hits mostly inhibitors; hit rate 70% among 150
GALK redox cs: Confirmatory Assay for Inhibitors of Human Galactokinase (GALK): Phenol-HRP redox assay counterscreen; shares compounds with Pol eta inh-1; Phenol red-HRP H2O2 redox cycling, absorbance 600 nm; Potency, µM (titrated, usually from 115 µM), most hits filed as inhibitors; hit rate 40% among 150; AID 2035, 2009
HEK293 viability: Secondary Assay for Inhibitors of Human Galactokinase (GALK): HEK-293 Cell Viability Assay | shares compounds with Pol eta inh-1 | Potency, µM (series often up to 46.1 µM), hits mostly inhibitors | HEK-293 viability, ATP luminescence (CellTiter-Glo), 24/48 h | hit rate 10% among 170
Pol kappa inh-2: qHTS for Inhibitors of Polymerase Kappa: Confirmatory Assay for Cherry-picked Compounds | hit rate 76% among 920 | AID 720501, 2013 | Potency, µM, hits mostly inhibitors | shares compounds with Pol eta inh-1 | purified Pol-kappa, fluorescent strand-displacement substrate
Pol eta inh-2: qHTS for Inhibitors of Polymerase Eta: Confirmatory Assay for Cherry-picked Compounds. hit rate 64% among 2,600. Potency, µM, actives largely listed as inhibitors. AID 720502, 2013. Pol eta primer extension, TAMRA/BHQ fluorescence, 10 min. shares compounds with Pol eta inh-1
Hits are given with their value; n = inactive; u = inconclusive; x = no result shown; ! = not active in a repeat; [ ] = dose if it differs, or a comment. The list is not random: actives were taken first. Their share in the collection is about 2.4%. Calls come from the whole dose curve; as a rule, active = well fitted curve in the direction sought with a large enough effect; inconclusive = small, poorly fitted or top-dose-only effect, or another doubt; inactive = no such curve, though single readings can be large; an effect the other way counts as inactive or inconclusive.

SMILES	Pol beta inh	POLI inh	GCN5L2 inh	Pol eta inh-1	GLS inh	Pol kappa inh-1	Pol eta inh-2	others
Cc1cc(C)cc(N2C(=O)NC(=O)/C(=C\c3cccn3-c3ccccc3)C2=O)c1	n	u	n	n	n	n	x
N#CC(C#N)=Cc1ccc(N2CCOCC2)cc1	n	n	n	n	n	n	x
Cc1ccc(-c2nnc(Nc3ccc(OC(F)(F)Cl)cc3)c3ccccc23)cc1S(=O)(=O)NC(C)(C)CO	n	n	n	u	n	n	x
Nc1nonc1C(=O)N/N=C/c1ccc([N+](=O)[O-])o1	u	31.6µM	n	20µM	n	u	u
CCn1nc(-c2cccs2)nc2c(=O)n(C)c(=O)nc1-2	n	n	n	0.794µM	n	n	x	GALK inh confirm=0.211µM;GALK redox cs=0.266µM;HEK293 viability=u
CC[C@@]1(O)C(=O)OCc2c1cc1n(c2=O)Cc2cc3c(NC(=O)CN)cccc3nc2-1	u	u	n	n	n	n	x
CC(C)c1ccc(N2C(=O)NC(=O)/C(=C\C=C\c3ccco3)C2=O)cc1	u	8.91µM	u	20µM	n	39.8µM	75.7
Cc1ccccc1N1C(=O)NC(=O)/C(=C\c2ccc3c(c2)CCCN3Cc2ccccc2)C1=O	25.1µM	u	u	20µM	u	n	u
CCCc1cc(N2CCN(c3ccc(OC)cc3)CC2)n2cnnc2n1	n	n	n	n	n	n	x
O=C1NC(=O)N(Cc2ccco2)C(=O)/C1=C\c1cccn1CCOc1ccc(Cl)cc1	28.2µM	12.6µM	n	14.1µM	n	28.2µM	u
O=C1NC(=O)N(CCC2=CCCCC2)C(=O)/C1=C\c1cccs1	u	39.8µM	n	20µM	n	n	u
CN1C(=O)C(=Cc2ccc(SC3CCCCC3)o2)C(=O)N(C)C1=O	22.4µM	u	n	22.4µM	u	n	x	Pol kappa inh-2=u
Cc1cccc2c3c(ccc12)C1=C(C(=O)C3=O)[C@@H](C)CO1	x	x	n	x	x	u	x
Cc1cccc(OCCn2cccc2/C=C2/C(=O)NC(=O)N(Cc3ccco3)C2=O)c1	31.6µM	8.91µM	u	22.4µM	n	28.2µM	75.7
Cn1cccc1/C=C1\C(=O)NC(=O)N(Cc2ccccc2Cl)C1=O	n	20µM	n	28.2µM	n	31.6µM	67.5
C=CCN1C(=O)/C(=C/c2cccs2)C(=O)NC1=S	79.4µM	u	n	u	n	n	u
CCc1ccc(N2C(=O)NC(=O)/C(=C/c3cccn3CCOc3ccc(C)cc3)C2=O)cc1	n	u	n	u	n	n	x
Cc1ccc(NS(=O)(=O)c2ccc(Cl)c(N=Nc3c(O)[nH]c(=O)[nH]c3=O)c2)cc1Cl	x	u	n	22.4µM	u	n	x	Pol kappa inh-2=59.7
Cc1cc(/C=C2/C(=O)NC(=O)N(c3ccc(Br)cc3)C2=O)c(C)n1C	n	n	n	n	n	n	x
Cc1ccc(NC(=O)C2CCN(C(=O)c3cnn(-c4ccccc4)c3-n3cccc3)CC2)cc1Cl	u	n	n	n	n	n	x
Cc1ccc(/C=C2\C(=O)NC(=S)N(c3ccc(F)cc3)C2=O)o1	15.8µM	u	u	12.6µM	u	25.1µM	30.1	Pol kappa inh-2=16.8
CN1C(=O)/C(=C/c2cccn2-c2ccc3ccccc3c2)C(=O)NC1=S	22.4µM	8.91µM	n	3.98µM	n	31.6µM	u
N[C@@H](Cc1cc(I)c(O)c(I)c1)C(=O)O	n	31.6µM	u	39.8µM	n	50.1µM	30.1
Cc1ccnc(-n2c(C)cc(C=C3C(=O)N(C)C(=S)N(C)C3=O)c2C)c1	n	u	n	n	u	n	x
O=c1nc(/C=C/c2ccc(Cl)cc2Cl)cc(C(F)(F)F)[nH]1	n	u	n	31.6µM	n	n	u
SMILES	Pol beta inh	POLI inh	GCN5L2 inh	Pol eta inh-1	GLS inh	Pol kappa inh-1	Pol eta inh-2	others
CCN1C(=O)NC(=O)/C(=C/c2cc(C)n(-c3sc(C)c(C)c3C#N)c2C)C1=O	n	n	n	u	n	n	x
C/C(=C/CCC(C)[C@H]1CC[C@@]2(C)C3=C(CC[C@]12C)[C@@]1(C)CCC(=O)C(C)(C)[C@@H]1CC3)C(=O)O (stereo partly drawn)	n	n	u	79.4µM	n	n	u
OCC(Br)(Br)Br	x	x	n	x	x	n	x
CCOC(=O)CC(SP1(=S)OCC2(CCCCC2)CO1)C(=O)OCC (stereo not drawn)	x	u	x	u	n	n	67.5
C/C(CC(=O)Nc1cc(C)ccn1)=N\NC(=O)c1ccncc1	n	n	n	n	n	n	x
CC[C@H](O)C(C[C@H](C)N(C)C)(c1ccccc1)c1ccccc1	x	x	x	x	n	x	x
NCCc1cc(O)c(O)cc1O	x	1.41µM	u	56.2µM	10µM!	0.708µM	67.5
COc1cc(OC)c(OC)cc1/C=C1\C(=O)NC(=O)N(Cc2ccccc2)C1=O	n	u	n	n	n	n	x
CCC(=O)OC1CCC2C3CCc4cc(O)ccc4C3CC[C@]12C (stereo partly drawn)	x	x	n	x	x	u	x
COc1ccc(CCN)cc1O	n	n	x	n	n	n	x
